40 sequences from the supplement of paper PMC10338343 can be followed below.

± gives the standard deviation.

The subject of this assay is MILI (PIWIL2) piRISC loaded with piRNA #1 (26 nt). The experiment in a line: pre-steady-state target cleavage rate (min^-1); guide: piRNA #1 5'p-UGAGGUAGUAGGUUGUAUAGUAUCCA; MIWI and MILI are mouse PIWI proteins and EfPiwi is from a freshwater sponge; tags in brackets are library labels; higher = faster piRNA-guided slicing of the target. The settings on record: auxiliary factor: 500 nM mouse GTSF1. The protocol:
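Cleave-'n-Seq: a library of target RNAs (target site embedded in constant flanks, ACAGCATTCCGCGTTAGTGATATCCG... 5' flank; DNA-blocked outside the site) at 0.1 nM was incubated with 1 nM active mouse MILI or MIWI piRISC (synthetic 5'-monophosphorylated piRNA guide) with or without 500 nM mouse GTSF1 at 33 °C for 1 min to 16 h. Uncleaved targets were sequenced and normalised to non-target controls, and the pooled three trials were fitted to a burst-and-steady-state model to give the pre-steady-state cleavage rate (min^-1; k3 is constrained to at most 1e-4). Sequence is the target site only; target names encode pairing extent (gX:gY) and contiguous / 1-mismatch / 2-mismatch / bulge geometry. Fits with R² ≤ 0 are excluded.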
GGAGACCAUACUAUACAACCUAGAUCCUCA: the “pre-steady-state target cleavage rate” value stood at 0.0232 ± 0.0082. The figure for GGAGACGAUACUAUUCAACGUACUACCUCA is 0.0257 ± 0.0034; for GGAGACGAUACUAUACAAUCUACUACCUCA it is 0.131 ± 0.0093; for GGAGACCUAACUAUAAAACCUACUACCUCA it is 0.0772 ± 0.013. With GGAGACGAUACUAUUGUACCUACUACCUCA, the “pre-steady-state target cleavage rate” value was determined as 0.119 ± 0.0095. Then GGAGAGGAUACAAUACAACCUUCUACCUCA, with 0.0148 ± 0.003; and GGAGUGGAUACUAUACAUCCUACUUCCUCA, with 0.0127 ± 0.0032; and GGAGACGAUACUAUACAACACUACUACCUCA, with 0.00963 ± 0.0034. Then GGAGACCUUAGUAUAGAACCUACUACCUCA, with 0.0876 ± 0.013; and GGAGAGGAUACUAUACAACGUACUACCACA, with 0.0287 ± 0.0041; and GGAGACCAUACUAUCAACCUACUACCUCA, with 0.199 ± 0.022.

Take GGAGACCAUACUAUACAAGCUUCUACCUCA: the “pre-steady-state target cleavage rate” value was 0.036 ± 0.007. Consider GGAGACCAUACUAUGCAACCUACUACCUCA, for which the “pre-steady-state target cleavage rate” value came out at 0.174 ± 0.019. GGAGUCGAUUCUAUACAACCUACUACCUCA: the “pre-steady-state target cleavage rate” value is 0.182 ± 0.01. The figure for GGAGACCUAUCUAUACAUCCAACUACCUCA is 0.00941 ± 0.0034; for GGAGUGGAUACUAUAGAACCUACUACCACA it is 0.0519 ± 0.0082. Then GGAGACGAUACGAUACAACCUACUACCUCA, with 0.193 ± 0.018; and GGAGACCAUACUAUACAAGCUAGUACCUCA, with 0.0775 ± 0.016; and GGAGACCUUACUAUUACAACCUACUACCUCA, with 0.117 ± 0.01. GGAGAGGAUACUUUAGAACCUACUACCUCA: the “pre-steady-state target cleavage rate” value is 0.153 ± 0.0078.

For the sequence GGAGACCAUACUUUACAACCUACUACGUCA, the “pre-steady-state target cleavage rate” value turned out to be 0.0972 ± 0.016.

Regarding GGAGACGAUAGUAAACAACCUACUACCUCA, the “pre-steady-state target cleavage rate” value worked out at 0.134 ± 0.01. Regarding GGAGACCUUACUAUACAACCUACUACGCUCA, the “pre-steady-state target cleavage rate” value was 0.256 ± 0.019. On to GGAGACGAUGCUAUACAACCUACUACCUCA, for which the “pre-steady-state target cleavage rate” value came to 0.194 ± 0.021.

As for GGAGACCUUACUAUACAACCUACUGACCUCA, the “pre-steady-state target cleavage rate” value came to 0.107 ± 0.017. With GGAGACCAUACUAUUACAACCUACUACCUCA, the “pre-steady-state target cleavage rate” value stood at 0.161 ± 0.013. For GGAGACCUAUGUAUACAACCUACUACCGUCA, the “pre-steady-state target cleavage rate” value came out at 0.0528 ± 0.0094. Then GGAGACCUAUGUAUACAACCUCACUACCUCA, with 0.00401 ± 0.0027; and GGAGACCAUAGUAUACAACCUUCUACCUCA, with 0.0111 ± 0.0041. The figure for GGAGACCUAUGAUAUGUUCCUUCUACCUGA is less than 0.0001; for GGAGACGAUAGUAUACAACCAACUACCUCA it is 0.00662 ± 0.0036. Take GGAGACGAUAGUAUUCAACCUACUACCUCA: the “pre-steady-state target cleavage rate” value is 0.156 ± 0.012.

Turning to GGAGACCUAUCUAUACAAACUACUACCUCA, the “pre-steady-state target cleavage rate” value is 0.171 ± 0.015.

Regarding GGAGACCUAUCUAUACAACCUACUACCUGCA, the “pre-steady-state target cleavage rate” value is 0.103 ± 0.014. Then GGAGAGGAUACUAUACAACGUUCUACCUCA, with 0.00213 ± 0.0019. As for GGAGUGGAUACUAUACAACCUACAACCUCA, the “pre-steady-state target cleavage rate” value turned out to be 0.0801 ± 0.011. Then GGAGAGGAUACUUUACAACGUACUACCUCA, with 0.018 ± 0.0029; and GGAGGGGAUACUAUACAACCUACUACCUCA, with 0.203 ± 0.0091. The figure for GGAGACCUAUGAUAUGUACCUACUAGGACA is less than 0.0001. The figure for GGAGACCUAUGUAUACGACCUACUACCUCA is 0.0178 ± 0.0033.
